According to PubChem BioAssay AID540317 (National Center for Advancing Translational Sciences (NCATS), 2011):
Screen size: about 390,000 compounds; about 2,200 (0.56%) were called active. Where a call stands in place of a potency, no number is given. Inconclusive results (about 3%) are left out. The call rests on the fitted dose curve; in most records, active means well fitted inhibition curve with a large enough effect; inconclusive means small, poorly fitted or top-dose-only effect; inactive means no such curve, though single readings can be large or run the other way. The full list was thinned out, with actives kept by preference.

target: Chromobox protein homolog 1 (Homo sapiens) (UniProt P83916); test: HTS for Inhibitors of HP1-beta Chromodomain Interactions with Methylated Histone Tails; conditions: AlphaScreen HP1-beta / biotin-H3K9me3 peptide binding; series mostly up to 114 µM; further: nearly all actives have a fitted effect of over 70% in size
Sequence (P83916 whole entry, looked up): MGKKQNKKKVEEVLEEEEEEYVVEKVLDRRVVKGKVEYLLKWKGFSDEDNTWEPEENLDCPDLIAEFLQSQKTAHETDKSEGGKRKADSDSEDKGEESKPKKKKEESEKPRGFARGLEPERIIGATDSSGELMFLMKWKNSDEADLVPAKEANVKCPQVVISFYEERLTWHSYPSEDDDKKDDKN
Description: As our understanding of epigenetics expands, it is becoming clear that players in this field are potential targets for drug development. This area of epigenetic therapy has established applications for the treatment of cancer and neurological diseases. We have been involved in this field for a number of years and have performed high-throughput screens to identify the first small molecule inhibitors of protein methyltransferases. These methyltransferases target multiple substrates, and thus regulate many arms of an epigenetic pathway. The methylation of different substrates often generates docking sites for effector proteins that harbor binding domains (chromo, tudor, PHD, MBT and ANK repeats). It has been proposed that the binding sites generated for different proteins by these post-translational modifcations mediate downstream effects on chromatin. Consistent with this theory, di- and tri-methylation of histone H3K9 facilitates the binding of heterochromatin protein HP1. The HP1 protein harbors a chromodomain that is responsible for the methyl-dependent interaction between HP1 and lysine 9 of histone H3. HP1 was first described in flies as a heterochromatin associated protein that can regulate gene silencing. It harbors a chromodomain that binds H3K9me3. In addition, it harbors a chromoshadow domain that interacts with a large number of proteins that are involved in heterochromatin formation and gene repression. There are three highly related HP1 isoforms. All three variants are associated with pericentric heterochromatin and it is not clear whether they have specific or redundant functions. MPP8 is also involved in the repression of gene in euchromatic regions (unpublished data) and like HP1 its chromodomain binds H3K9me3. MPP8 harbors an ankyrin repeat region that is likely involved in binding and recruiting interacting proteins with transcriptional repressive function, much like the chromoshadow domain of HP1 does. We hypothesize that by inhibiting specific protein-protein interactions we will be able to develop compounds that block a single arm of an epigenetic pathway. The specificity attained by blocking a single protein-protein interaction will be far greater than that attained by blocking the enzyme that regulates one of many interactions. Low-affinity protein-protein interactions (Kd in the single- to double-digit micromolar range) such as those discussed here have been very difficult to assay by traditional techniques such as fluorescence polarization or fluorescence resonance energy transfer. We have developed a sensitive chemiluminescence-based assay (Quinn, et al. 2009), which serves as the starting point for this project. The following is a validation assay to identify lead compounds that can block methyl-dependent protein-protein interactions (specifically HP1-beta), which can be used as probes to analyze these methyl-driven interactions and perhaps even developed into targeted epigenetic therapies. NIH Chemical Genomics Center [NCGC] NIH Molecular Libraries Probe Centers Network [MLPCN] MLPCN Grant: DA031087 Assay Submitter (PI): Mark Bedford, University of Texas, Medical Anderson Cancer Center, TX
To each well, 2 uL of HP1-beta protein (final 50 nM) and 1 uL biotinylated histone peptide trimethylated at Lys9 [b-H3(1-18)K9me3] (final 50 nM) was added in 1x PBS buffer, pH 7.4, containing 0.01% Tween-20 using a nanoliter dispenser. Formation of a protein-peptide complex proceeded at room temperature for 30 min. A Kalypsys pin-tool was employed to transfer 23 nL of library compound solution in DMSO to each well. Aurintricarboxylic acid (ATA) was used as an intraplate control with a 12-point titration in duplicate. Following a 30 min incubation of the protein-peptide complex with compounds at room temperature, a mixture of 40 ug/mL each streptavidin-coated donor and nickel chelate acceptor AlphaScreen beads (final 10 ug/mL) was added in a 1 uL dispense for a final volume of 4 uL. […]
Potency means the concentration at half of the fitted maximal effect.

| Compound | Potency |
| --- | --- |
| Cc1ccc(C)c(N2C(=O)N(Cc3c(F)cccc3Cl)c3ccccc3S2(=O)=O)c1 | inactive |
| COc1ccc(N2CCC(N3CCN(C)C(CCO)C3)CC2)cc1 (stereo not given) | inactive |
| CCOc1ccc(Nc2nc3c(S(=O)(=O)c4cccc(Cl)c4)nnn3c3ccsc23)cc1 | inactive |
| O=C(O)c1ccc2c(c1)N(Cc1ccc(F)cc1)C(=O)c1ccccc1S2=O (stereo not given) | inactive |
| Cc1cccc(N2CCN(C(=O)c3ccc(Nc4nc5ccccc5n5nnnc45)cc3)CC2)c1C | inactive |
| CCOc1ccc(CC(=O)NCCc2csc3nc(-c4ccccc4F)nn23)cc1 | inactive |
| O=C1CN(Cc2ccccc2)S(=O)(=O)c2ccccc21 | inactive |
| C=CS(=O)c1sc(Cl)c(N2CCOCC2)c1[N+](=O)[O-] (stereo not given) | 44.7 µM (active) |
| O=C(COc1ccccc1[N+](=O)[O-])NC1CC1 | inactive |
| Cc1nnc(C)n1-c1ccc(C(=O)Nc2cccc(Br)c2)cc1 | inactive |
| CCn1c2c(c(=O)n3ncc(C(=O)N4CCN(c5ccccc5)CC4)c13)CN(Cc1ccc(OC)cc1)CC2 | inactive |
| Cc1cc([N+](=O)[O-])c(N2CCC[C@@H]2C(=O)O)c([N+](=O)[O-])c1 | inactive |
| COc1ccc(-c2ccc(C3C4C=CCCC4(C)C(=O)N3Cc3ccccc3)c(F)c2)cc1OC (stereo not given) | inactive |
| O=C(Nc1cc2c3c(c1)C1CCCC1CN3CC1CCCC21)c1ccc([N+](=O)[O-])cc1 (stereo not given) | 11.2 µM (active) |
| COc1ccc(N2CCN(C(CNS(=O)(=O)c3ccc(C)cc3)c3ccccc3)CC2)cc1 (stereo not given) | 31.6 µM (active) |
| COc1cccc(CNC(=O)C2CCC(CNS(=O)(=O)c3cccs3)CC2)c1 (stereo not given) | inactive |
| CCOC(=O)c1[nH]c(C)c(CCC(=O)N2CCN(c3ccccc3)CC2)c1C | inactive |
| Cn1nnc2c(N3CCN(c4ccccc4)CC3)ncnc21 | inactive |
| CCOC(=O)N1CCN(C(c2cccnc2)c2ccc3cccnc3c2O)CC1 (stereo not given) | 8.91 µM (active) |
| CCN(CC)c1ccc(NC(=O)CN2CCN(c3ccccn3)CC2)cc1 | inactive |
| Cc1cc(C)cc(OC(C)C(=O)Nc2nc3c(s2)CCCC3)c1 (stereo not given) | inactive |
| CCOC(=O)c1ccc(NC(=O)Cn2cc(S(=O)(=O)Cc3ccccc3F)c3ccccc32)cc1 | inactive |
| COc1ccc(C(CCN2CCOCC2)c2c(OC)cc(OC)c3c2OC(=O)CC3c2ccc(OC)cc2)cc1 (stereo not given) | inactive |
| O=C(c1ccc2c(=O)n(Cc3ccco3)c(=S)[nH]c2c1)N1CCCC1 | inactive |
| COc1ccc(N2CCC(CNC(=S)Nc3c(C)cccc3C)C2)cc1 (stereo not given) | 20 µM (active) |

| Compound | Potency |
| --- | --- |
| C=CC1=C(C(=O)O)N2C(=O)[C@@H](NC(=O)/C(=N/OCC(=O)O)c3csc(N)n3)[C@H]2SC1 | 14.1 µM (active) |
| COc1cc(C2c3c(oc4ccccc4c3=O)C(=O)N2c2nc(C)c(C)s2)ccc1O (stereo not given) | inactive |
| CN1c2ccc(Cl)cc2-c2nc(SCC(=O)Nc3cc(F)ccc3F)ncc2S1(=O)=O | inactive |
| CCOc1ccccc1N(C)C(=O)c1cc2c(s1)-c1ccccc1OC2 | inactive |
| CCN(CC)S(=O)(=O)c1cccc(NC(=O)c2ccc(S(=O)(=O)N3CCCC3)cc2)c1 | inactive |
| COc1ccc(NC(=O)N2CCCC(C(=O)Nc3ccccc3OC)C2)cc1 (stereo not given) | inactive |
| COC(=O)c1ccccc1NC(=O)C(Cc1ccccc1)N1Cc2ccccc2C1=O (stereo not given) | inactive |
| Cn1nnc(NC(=S)NC(=O)c2ccccc2)n1 | 70.8 µM (active) |
| Cc1ccc(NC(=O)Cn2cnc3nc4c(cc3c2=O)CCCC4)cc1Cl | inactive |
| COc1ccc(CNC(=O)C2CCC(CNc3c(N4CCOCC4)c(=O)c3=O)CC2)cc1 (stereo not given) | inactive |
| CCOc1ccc(NC(=O)CCc2c(C)nn(-c3ccc(N4CCCC4)nn3)c2C)cc1 | inactive |
| CCCN(C(=O)Cn1ncc2c([nH]c3ccc(C)cc32)c1=O)c1ccccc1C | inactive |
| CCN(CC)C(=O)CSc1nc2cc3c(cc2c(=O)n1CCCC(=O)NCc1ccc2c(c1)OCO2)OCO3 | inactive |
| COc1cccc(-c2nc(CS(=O)(=O)CC(=O)N3CCN(c4cc(C)ccc4C)CC3)c(C)o2)c1 | inactive |
| CCS(=O)(=O)c1cc([N+](=O)[O-])c(Sc2ccccc2N)s1 | 39.8 µM (active) |
| CCOC(=O)C1CCCN(C(=O)c2ccc(-n3ccc4ccccc43)s2)C1 (stereo not given) | inactive |
| CSC1=N/C(=C\C=C\c2cccs2)C(=O)S1 | 28.2 µM (active) |
| CCOc1ccc(CNC(=O)CCc2c(C)nn(-c3ccc(N4CCCCC4)nn3)c2C)cc1 | inactive |
| O=C1C[C@@H](c2ccc3ccccc3c2)N1S(=O)(=O)c1ccccc1[N+](=O)[O-] | inactive |
| CCC(C)c1ccc2oc(-c3ccc(NC(=O)c4cc5ccccc5o4)cc3)nc2c1 (stereo not given) | inactive |
| CC(=O)Nc1ccc(S(=O)(=O)N2CCN(c3ccccc3)CC2)cc1 | inactive |
| CCOc1ccc(C2C(C(=O)Nc3ccc(Cl)cc3)=C(C)Nc3nc(C(F)(F)F)nn32)cc1 (stereo not given) | inactive |
| CC(=O)c1ccc(N2CCN(CC(=O)Nc3ccccc3N3CCOCC3)CC2)cc1 | inactive |
| O=C(Nc1ccc(Br)cc1)c1ccc(Br)c(S(=O)(=O)NCc2ccccc2)c1 | inactive |
| CCCCc1nn2c(=O)cc(COC(=O)c3ccccc3NC(=O)C(C)(C)C)nc2s1 | inactive |
